Test results published in PubChem BioAssay (NCATS).
Records with an inconclusive call do not appear. A call without a number means that no potency is given here. Unmarked numbers belong to inactive results. Calls of active or inactive are those of the source. Calls follow the shape of the dose curve; as a rule, active = well fitted curve in the direction sought with a large enough effect; inconclusive = small, poorly fitted or top-dose-only effect, or another doubt; inactive = no such curve, though single readings can be large; an effect the other way counts as inactive or inconclusive. Where a SMILES comes first, the peptide text is derived from it. The star is where a group is joined. Boc = CC(C)(C)OC(=O)*

Columns and labels:
[1] = test system: Zika virus NS2B-NS3 protease; assay: Primary screen GU AMC qHTS for Zika virus inhibitors (AID 1347154); also: nearly all actives have a fitted effect of over 70% in size; also: potency is read from the fitted curve at half-maximal effect
Procedure, shortened: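 Fluorogenic AMC-substrate cleavage by noncovalent NS2B-NS3 protease complex (25 nM, pH 8.0 Tris buffer with Tween 20) followed for 15 minutes at room temperature (~20% conversion). Percent inhibition from ex340/em450 signal change, fitted by 4-parameter Hill equation.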

[2] = Primary qHTS for small molecule stabilizers of the endoplasmic reticulum resident proteome: Secreted ER Calcium Modulated Protein (SERCaMP) assay (AID 1508630)
Procedure, shortened: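 The SH-SY5Y reporter protocol was run at 3 concentrations up to 38.3 uM (primary) or 11 concentrations (follow-up): 16 h compound, 100 nM thapsigargin for 4 h, then extracellular luciferase luminescence.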

Row | SMILES | Potency [1] | Potency [2] | activity change, negative = inhibition [1] | activity change, negative = inhibition [2]
1 | CC(C)=CCN1CCC2(CCc3ccccc32)CC1 | inactive | inactive |  | 
2 | COC(=O)[C@H](Cc1ccc(C#Cc2ccccc2)cc1)NC(=O)C[C@H]1CCCN(C(=N)N)C1 | inactive | inactive |  | 
3 | CN(C)C(=O)n1nnnc1Cc1ccc(-c2ccccc2)cc1 | inactive | inactive |  | 
4 | CC(N)(C(=O)O)c1ccc(-c2nn[nH]n2)cc1 (stereo unspecified) | inactive | inactive |  | 
5 | CCCCCCCC/C=C\CCCCCCCCOC[C@H](COP(=O)([O-])OCC[N+](C)(C)C)OC(C)=O |  |  | 11.8% [at 6.83 µM] | -15.7% [at 3.88 µM]
6 | O=P(O)(O)C(O)c1ccc2ccccc2c1 (stereo unspecified) | inactive | inactive |  | 
7 | C[C@]12CC[C@@H](O)C[C@@H]1CC[C@@H]1[C@@H]2CC[C@]2(C)C=CC[C@@H]12 | inactive | inactive |  | 
8 | O=c1ccn([C@@H]2O[C@H](COP(=O)(O)OP(=O)(O)OP(=O)(O)O)[C@@H](O)[C@H]2O)c(=O)[nH]1 | inactive | inactive |  | 
9 | CCCCC/C=C\C\C=C/C=C/C=C/[C@@H](SC[C@H](N)C(=O)O)[C@@H](O)CCCC(=O)O |  |  | 5.9% [at 0.59 µM] | -5.61% [at 0.478 µM]
10 | CCc1c2c(nc3ccc(OC(=O)N4CCC(N5CCCCC5)CC4)cc13)-c1cc3c(c(=O)n1C2)COC(=O)C3(O)CC (stereo unspecified) | 29.9 µM (active) | inactive |  | 
11 | Cn1cnc2nc(NCCO)nc(NCc3ccccc3)c21 | inactive | inactive |  | 
12 | C[C@@H](N)CCCP(=O)(O)O | inactive | inactive |  | 
13 | CS/C(N)=C(C#N)/C(C#N)=C(\N)SC | inactive | inactive |  | 
14 | CC(C)[C@H](NC(=O)CNC(=O)OC(C)(C)C)C(=O)N[C@H](C=O)C(C)C (Boc-Gly-Val-Val-aldehyde) | inactive | inactive |  | 
15 | OCc1cc2c(cn1)[nH]c1ccccc12 | 26.7 µM (active) | inactive |  | 
16 | CC(=O)N[C@@H](CSC/C=C(\C)CCC=C(C)C)C(=O)O | inactive | inactive |  | 
17 | CNC(=S)NCCCCc1cnc[nH]1 | inactive | inactive |  | 
18 | OC[C@H]1O[C@@H](n2cnc3c(NC4CCCC4)nc(Cl)nc32)[C@H](O)[C@@H]1O | inactive | inactive |  | 
